Only some compounds are listed: those with a hit (about 7.4% of all), similar ones and a draw of the others.
FLuc counter = inhibits or activates purified firefly luciferase, miR-21 counter-screen; purified FLuc, Km substrates, luminescence inhibition; Potency, µM (titrated, usually from 57.5 µM), most hits filed as inhibitors; hit rate 6.9% among 360,000; AID 588342; also: nearly all actives have a fitted effect of over 55% in size
Target sequence (P08659 whole entry, looked up): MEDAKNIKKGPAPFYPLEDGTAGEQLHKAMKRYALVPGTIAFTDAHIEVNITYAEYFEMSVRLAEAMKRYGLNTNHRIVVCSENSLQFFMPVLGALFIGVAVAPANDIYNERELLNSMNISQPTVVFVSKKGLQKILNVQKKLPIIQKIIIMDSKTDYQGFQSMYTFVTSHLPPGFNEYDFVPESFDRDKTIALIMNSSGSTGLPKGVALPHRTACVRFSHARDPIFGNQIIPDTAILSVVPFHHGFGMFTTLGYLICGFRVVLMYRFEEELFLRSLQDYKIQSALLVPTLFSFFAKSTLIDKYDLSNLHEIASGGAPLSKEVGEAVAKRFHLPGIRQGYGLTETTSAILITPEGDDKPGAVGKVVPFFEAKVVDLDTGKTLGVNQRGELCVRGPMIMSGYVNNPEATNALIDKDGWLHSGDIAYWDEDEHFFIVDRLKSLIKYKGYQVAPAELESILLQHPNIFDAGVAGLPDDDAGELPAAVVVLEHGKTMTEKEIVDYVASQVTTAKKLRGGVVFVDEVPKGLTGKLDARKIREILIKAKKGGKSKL
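Biochemical qHTS of compounds, final roughly 60 µM downward over six points, against 10 nM purified firefly luciferase using Km concentrations of substrates (10 uM D-luciferin, 10 uM ATP) in Tris acetate pH 7.5 buffer; luminescence output.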
Rab9 prom act = activates the Rab9 promoter. hit rate 2.8% among 320,000. Potency, µM (highest dose often 9.22 µM), usual class: activators. Huh7 Rab9 promoter-luciferase reporter, luminescence, 24 h; also: nearly all actives have a fitted effect of over 60% in size
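Luciferase signal after 10 min detection reagent at ambient indicates Rab9 promoter upregulation; stably transfected Huh7 cells were treated 24 h with compound in DMSO at 37 °C, 5% CO2.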
p53 reactivation = restores transcriptional activity of mutant p53. Potency, µM (series often up to 92.2 µM), usual class: activators. hit rate 0.063% among 320,000. H1299 p53-A138V BP100-luciferase reporter, luminescence, 24 h; also: nearly all actives have a fitted effect of over 45% in size
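H1299 (p53-null), stable ts p53-A138V + BP100-Luc; 1000 cells/well, Opti-MEM/10% FBS; cpd 4 pt, 1:5; 24 h, 37 deg C, 5% CO2; detection reagent 10 min RT; luminescence.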
NPC1 promoter act = activators of NPC1 promoter; Huh7 NPC1 promoter luciferase reporter, 24 h; Potency, µM (top dose mostly 9.22 µM), hits mostly activators; hit rate 2.4% among 320,000; AID 485313; also: nearly all actives have a fitted effect of over 60% in size
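Huh7 reporter cells (NPC1 promoter driving luciferase) are dosed with compound for 24 h at 37 °C, 5% CO2; luciferase detection reagent is then added and luminescence measured after 10 min at ambient temperature.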
ELG1 genotox = genotoxicity induction in ELG1-luciferase HEK293T cells; hit rate 1.3% among 330,000; AID 504466; Potency, µM (top dose mostly 46 µM), actives largely listed as activators; HEK293T ELG1-luciferase reporter, luminescence, 16 h; also: nearly all actives have a fitted effect of over 60% in size
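HEK293T cells expressing luciferase-tagged ELG1 were treated with compound or DMSO for 16 hr at 37°C. Luciferase activity was then read after 30 min with ONE-Glo at room temperature; rising signal flags genetic stress.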
SMN2 splice enh = SMN2 splice variant enhancement; HEK293 SMN2-luciferase splicing reporter, luminescence, 30-36 h; Potency, µM (series often up to 46.1 µM), most hits filed as activators; hit rate 2.8% among 210,000; AID 1458; also: nearly all actives have a fitted effect of over 55% in size
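qHTS luciferase splicing reporter: luminescence rises when SMN2 exon 7 is included in transfected HEK293 cells. Compound exposure lasted 30-36 h at 37C, with 4.5 mM final sodium butyrate as control, followed by a ONE-Glo read.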
Hits are given with their value; 0 = inactive; ? = inconclusive; - = no result shown; [ ] = remark or other dose. Calls follow the shape of the dose curve; as a rule, active = well fitted curve in the direction sought with a large enough effect; inconclusive = small, poorly fitted or top-dose-only effect, or another doubt; inactive = no such curve, though single readings can be large; an effect the other way counts as inactive or inconclusive.

SMILES	FLuc counter	Rab9 prom act	p53 reactivation	NPC1 promoter act	ELG1 genotox	SMN2 splice enh
COc1ccc(-c2c3c(=O)n(C)c(=O)n(C)c3c3n2-c2ccccc2NC3c2ccc(OC)cc2)cc1 (stereo not given)	0	-	-	-	-	-
CC(=O)N1CCC(C(=O)N2CCN(S(=O)(=O)c3cccs3)CC2)CC1	0	0	0	0	0	-
Cc1ccc(S(=O)(=O)Nc2nc3ccc(N)cc3s2)cc1	0	0	0	0	0	-
N=C1S/C(=C\c2cccc3ccccc23)C(=O)N1c1ccc(F)cc1	0	0	0	0	0	0
CCOC(=O)c1cccc(NC(=O)c2ccccc2C)c1	0	?	0	0	0	0
CCOC(=O)N1CCN(C(=S)NC(=O)/C=C/c2ccc(C)cc2)CC1	13.5µM	0	0	0	0	-
Cc1ccc(-n2nc(C)c(/C=N/NC(=O)c3cccnc3)c2Cl)cc1	?	0	0	0	0	0
Cc1[nH]c2ccccc2c1N=Nc1c(C)n(C)n(-c2ccccc2)c1=O	0	0	0	0	0	0
O=C(CSc1cccc[n+]1[O-])Nc1cc([N+](=O)[O-])ccc1Cl	0	0	0	0	0	0
O=C1Nc2ccccc2C1C(C[N+](=O)[O-])c1ccccc1 (stereo not given)	0	0	0	0	0	-
Oc1cccc(-c2nc3ccc4ccccc4c3c3c2CCC3)c1	6µM	?	0	?	0	?
CC(C)NC(=O)N1CCCC2(CCN(C(=O)c3ccncc3)CC2)C1	-	-	-	-	-	0
Cn1ccnc1Sc1ccc(/C=N/NC(=O)c2ccccc2O)cc1[N+](=O)[O-]	5.4µM	0	0	0	0	0
Nc1[nH]c(=O)nc2c1ncn2[C@H]1O[C@@H](CO)[C@@H](O)[C@@H]1O	-	-	-	-	-	0[9.22 µM]
CCOc1ccccc1N(CC)C(=O)c1nn(C)c2c1CSc1ccccc1-2	0	0	0	0	0	-
CSc1ccccc1NC(=O)Nc1ccc(F)c(Cl)c1	12µM	0	0	0	0	0
O=C(COC(=O)c1ccccc1Cl)NCCC1=CCCCC1	17µM	0	0	0	0	0
Cc1cn(CCC(=O)Nc2ccc(N3CCOCC3)cc2)c2ccccc12	13µM	?	0	?	?	-
CC(=O)N[C@@H](Cc1ccc(O)cc1)C(=O)N[C@H](C(=O)N[C@@H](C)C(=O)N[C@H](C#N)CC(=O)O)C(C)C	0	0	-	0	-	-
c1ccc2[nH]c(NCc3ccc4c(c3)OCO4)nc2c1	3.38µM	?	0	?	?	-
O=C(Nc1ccc(Cl)cc1)N1CCSCC1	?	0	0	0	0	0
CC(=O)Nc1ccccc1C(=O)C(=O)Nc1ccc(Cl)cc1	0	2.5µM	0	2.2µM	?	22µM
O=C(CSc1ncc(-c2ccc(F)cc2)[nH]1)Nc1cccc(O)c1	19µM	0	0	0	0	-
COc1ccc(C(=O)/C=C/c2cn(CN3CCN(C)CC3)c3ccccc23)cc1	6µM	0	?	0	?	0
Cc1ccc(C(=O)CSc2ccccn2)cc1	6.7µM	3.5µM	0	?	?	?
SMILES	FLuc counter	Rab9 prom act	p53 reactivation	NPC1 promoter act	ELG1 genotox	SMN2 splice enh
CCCNS(=O)(=O)c1ccc(OCC(=O)Nc2ccc3c(c2)OCCO3)c(C)c1	0	0	0	0	0	-
CCCNC(=O)Cn1nc(-c2ccc(OC)cc2)c2cnc3ccc(F)cc3c21	0	-	-	-	-	-
O=C(/C=C/c1ccco1)Nc1ccc(Cl)c(S(=O)(=O)N2CCOCC2)c1	19µM	0	0	0	0	-
Cc1ccc(OCC(=O)Nc2ccc3c(c2)CCC3)c([N+](=O)[O-])n1	27µM	0	0	0	?	0
C/C(=N\NC(=O)CC#N)c1cc2ccccc2oc1=O	0	0	0	0	0	-
COc1ccccc1OCC(=O)N1CCN(C(=O)c2ccco2)CC1	0	0	0	0	0	-
Nc1ccccc1C(=O)Nc1ccc(Cl)cc1Cl	11µM	2.5µM	?	?	?	-
CCn1c(C)cc(/C=C2/SC(=O)N(CC(=O)N3CCCC3)C2=O)c1C	21.3µM	0	0	0	0	-
CCOc1ccc(C2NC(=O)C(C#N)=C(S)N2c2cccc(C)c2)cc1OC (stereo not given)	0	0	0	0	0	-
O=C(NCCSCc1ccco1)Nc1cccc(Cl)c1	17µM	?	0	?	0	?
Cc1ccsc1/C=N/Nc1nc(Cl)c(Cl)cc1Cl	?	0	0	0	0	?
COC(=O)C1CCCCN1C(=O)c1ccc2oc(C(C)C)nc2c1 (stereo not given)	0	0	0	0	0	-
COc1ccc(NC(=O)C2CCC(CNS(=O)(=O)c3cccc4nsnc34)CC2)cc1OC (stereo not given)	0	-	-	-	-	0
O=C(NCCc1ccccc1)c1n[nH]c2ccccc12	10.7µM	3.55µM	?	2.51µM	?	11.2µM
CC(NC(=O)COC(=O)c1ccccc1O)C1CC2CCC1C2 (stereo not given)	-	-	0	-	0	-
Cc1ccc(C(=O)NCCc2c[nH]c3ccccc23)s1	12µM	3.2µM	?	3.5µM	?	-
O=C(COc1ccccc1)NC1CC(=O)N(c2ccc3c(c2)OCCO3)C1 (stereo not given)	0	-	-	-	-	-
Cc1ccc(C)c(NC(=O)NCc2ccc(Cl)cc2)c1	-	-	-	-	-	0[9.22 µM]
CC1CCc2c(sc(NC(=O)CSc3nnc(-c4ccccc4)o3)c2C#N)C1 (stereo not given)	0	0	0	0	0	0
CCOc1ccc2nc(NC(=O)CSCC(=O)Nc3cc(C)on3)sc2c1	?	3.16µM	?	?	?	-
O=C(NCCc1ccccc1)c1ccc(Br)o1	?	4µM	?	?	?	0
O=C(CNc1ccc2ccccc2c1)N/N=C/c1cc2ccccc2nc1Cl	15.1µM	0	0	0	0	0
Cc1ccc(-c2ocnc2C(=O)Nc2ccccc2NC(=O)c2ccccn2)cc1	15µM	0	0	0	0	-
Cc1ccc2nsnc2c1NC(=O)c1sc2ccccc2c1Cl	0	0	0	0	0	0
Cc1cc(OCc2cc(C(=O)N(C)CCc3cnn(C)c3)no2)cc(C)c1Cl	8.5µM	3.2µM	?	2.8µM	?	-
SMILES	FLuc counter	Rab9 prom act	p53 reactivation	NPC1 promoter act	ELG1 genotox	SMN2 splice enh
COc1ccc(S(=O)(=O)N/N=C(/C)c2ccco2)cc1	17µM	2.5µM	?	?	?	-
Cc1ccc2c(c1)N(CC(=O)NCCCN1CC(C)CC(C)C1)C(=O)c1cccnc1O2 (stereo not given)	0	0	-	0	0	-
COc1ccc(NC(=O)Nc2nnc(-c3ccccc3F)s2)cc1	0	2.8µM	0	?	0	0
Fc1cccc(CSc2nc3ccncc3[nH]2)c1	?	?	?	0	0	11.2µM
Cc1ccc(NC(=O)CCn2cccc2)cc1F	0	0	0	0	0	0
Cc1ccc(S(=O)(=O)Oc2ccc(/C=N/NC(=O)c3nn(C)cc3Cl)cc2)cc1	0	0	0	0	0	0
CC(C)Oc1ccc(/C=C/C(=O)NCC2COc3ccccc3O2)cc1 (stereo not given)	15µM	0	0	0	0	-
CC(=O)Nc1ccc(CC(=O)NCCC(c2ccccc2)c2ccccc2)cc1	0	0	0	0	0	-

Source: PubChem (National Center for Advancing Translational Sciences (NCATS))
